Calls of active or inactive are those of the source. How the source made its calls: active means hit-call score of the fitted dose curve at least 0.9, where 1 is the maximum; inactive means score below 0.9.
Experiments:
[1] = ATG_M_61_CIS: Attagene CIS-FACTORIAL HepG2 Assay for M61 Transcription Factor (Internal Marker) (AID 2282937); conditions: HepG2 Attagene CIS-FACTORIAL M61 internal marker reporter; actives raise or lower the signal
Outline: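 Human liver HepG2, transient MRTU transfection (cis promoter elements), 24 h compound. Total RNA → oligo(dT) RT → PCR → FAM label → HpaI → CE. Internal background marker; bidirectional fitting, DMSO = baseline.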

[2] = ATG_EGR_CIS: Attagene CIS-FACTORIAL HepG2 Assay for human Early Growth Response 1 (EGR1) (AID 2282938); conditions: HepG2 Attagene CIS-FACTORIAL EGR reporter mRNA; actives raise or lower the signal
Outline: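 Transient transfection of human HepG2 with multiple cis-regulated reporter units, chemical exposure 24 h, total RNA isolated. Reverse transcription, PCR, fluorescent labelling and capillary electrophoresis quantify reporter transcripts; activity fitted bidirectionally against DMSO.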

[3] = ATG_M_19_CIS: Attagene CIS-FACTORIAL HepG2 Assay for M19 Transcription Factor (Internal Marker) (AID 2282939); conditions: HepG2 Attagene CIS-FACTORIAL M19 internal marker reporter; actives raise or lower the signal
Outline: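 Chemical-treated HepG2 (24 h) with MRTU constructs; reporter transcripts detected by fluorescent RT-PCR fragment analysis on capillary electrophoresis. Internal background marker, DMSO as baseline.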

[4] = ATG_Ets_CIS: Attagene CIS-FACTORIAL HepG2 Assay for human Erythroblast Transformation Specific (ETS) (AID 2282941); conditions: HepG2 ETS cis-reporter transcription, actives raise or lower the signal
Outline: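 HepG2 cells transiently transfected with cis-promoter reporter transcription units were dosed for 24 h; reporter mRNA was measured by RT-PCR, 6-FAM primer extension, HpaI digestion and capillary electrophoresis, with bidirectional fitting against DMSO baseline.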

[5] = target: Hepatocyte nuclear factor 3-beta (Homo sapiens) (UniProt Q9Y261); assay: ATG_FoxA2_CIS: Attagene CIS-FACTORIAL HepG2 Assay for human Forkhead box A2 (FOXA2) (AID 2282942); conditions: HepG2 cis-reporter transcription factor activity, 24 h; actives raise or lower the signal
Hepatocyte nuclear factor 3-beta (Homo sapiens), sequence (Q9Y261 whole entry, looked up): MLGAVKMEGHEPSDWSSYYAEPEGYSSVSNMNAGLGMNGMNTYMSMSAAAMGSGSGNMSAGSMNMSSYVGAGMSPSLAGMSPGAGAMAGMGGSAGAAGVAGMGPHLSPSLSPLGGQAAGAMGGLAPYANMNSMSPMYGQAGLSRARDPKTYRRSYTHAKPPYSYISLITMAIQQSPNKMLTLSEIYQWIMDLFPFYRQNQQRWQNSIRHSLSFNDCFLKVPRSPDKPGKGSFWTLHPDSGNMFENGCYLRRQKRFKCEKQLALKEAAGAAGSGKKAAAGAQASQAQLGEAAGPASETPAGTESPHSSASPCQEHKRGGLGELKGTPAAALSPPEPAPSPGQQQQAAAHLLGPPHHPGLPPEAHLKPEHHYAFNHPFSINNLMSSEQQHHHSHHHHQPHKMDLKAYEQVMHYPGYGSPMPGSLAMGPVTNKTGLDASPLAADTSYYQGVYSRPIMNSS
Outline: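 Transient MRTU transfection of HepG2 liver cells; 24 h treatment; total RNA → oligo(dT) RT → PCR → FAM primer extension → HpaI cut → CE. Bidirectional fit vs DMSO.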

[6] = ATG_FoxO_CIS: Attagene CIS-FACTORIAL HepG2 Assay for human Forkhead box O (FoxO) (AID 2282943); conditions: HepG2 Attagene cis-reporter, FoxO element, mRNA; actives raise or lower the signal
Outline: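 Read-out: fluorescence of 6-FAM-labelled reporter cDNA fragments resolved by capillary electrophoresis. Transiently transfected HepG2 cells were dosed for 24 h; activity fitted in both directions relative to DMSO controls.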

[7] = ATG_GATA_CIS: Attagene CIS-FACTORIAL HepG2 Assay for human GATA Binding Protein (AID 2282944); conditions: HepG2 GATA cis-element reporter, Attagene multiplex mRNA; actives raise or lower the signal
Outline: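 Transfected cis-reporter HepG2 cells were treated with chemicals for 24 hours. Total RNA was then converted to cDNA, amplified with reporter-specific primers and analysed by fluorescent capillary electrophoresis, using DMSO-treated wells as baseline.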

[8] = ATG_GLI_CIS: Attagene CIS-FACTORIAL HepG2 Assay for human Zinc Finger Protein GLI1 (AID 2282945); conditions: HepG2, Attagene cis-factorial reporter mRNA, GLI element; actives raise or lower the signal
Outline: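 Transiently transfected HepG2 cells report endogenous transcription factor activity via cis-element-driven reporter units. After 24 h compound exposure, reporter mRNA was measured by RT-PCR with capillary electrophoresis; bidirectional fitting against DMSO baseline.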

[9] = target: Bile acid receptor (Homo sapiens) (UniProt Q96RI1); assay: ATG_IR1_CIS: Attagene CIS-FACTORIAL HepG2 Assay for human Nuclear Receptor Subfamily 1 Group H Member 4 (NR1H4), IR1 submotif (AID 2282946); conditions: IR1 reporter transcription, actives raise or lower the signal
Bile acid receptor (Homo sapiens), sequence (Q96RI1 whole entry, looked up): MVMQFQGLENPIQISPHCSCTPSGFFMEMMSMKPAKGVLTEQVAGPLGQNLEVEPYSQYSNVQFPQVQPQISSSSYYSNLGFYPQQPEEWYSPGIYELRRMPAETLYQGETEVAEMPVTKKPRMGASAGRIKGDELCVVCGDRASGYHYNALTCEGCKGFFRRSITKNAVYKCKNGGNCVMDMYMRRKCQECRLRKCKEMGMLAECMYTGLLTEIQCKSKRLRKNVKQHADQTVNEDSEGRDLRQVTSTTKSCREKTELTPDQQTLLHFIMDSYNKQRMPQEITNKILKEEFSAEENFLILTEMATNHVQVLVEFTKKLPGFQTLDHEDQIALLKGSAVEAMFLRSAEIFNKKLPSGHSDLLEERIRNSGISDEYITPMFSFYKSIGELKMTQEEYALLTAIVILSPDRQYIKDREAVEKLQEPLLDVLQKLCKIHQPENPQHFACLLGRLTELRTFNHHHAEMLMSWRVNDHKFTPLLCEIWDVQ
Outline: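 HepG2 cells transiently transfected with multiple cis-promoter-driven reporter units to measure endogenous transcription factor activity; 24 h exposure. Reporter mRNA read by RT-PCR, FAM labelling, HpaI digestion and capillary electrophoresis. Bidirectional fit versus DMSO.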

[10] = ATG_GRE_CIS: Attagene CIS-FACTORIAL HepG2 Assay for human Glucocorticoid Response Elements (GRE) (AID 2282947); conditions: HepG2 GRE cis-reporter, Attagene multiplex mRNA; actives raise or lower the signal
Outline: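 Endogenous transcription factor activity is read through cis-element reporter constructs transiently transfected into HepG2 cells. After 24 h treatment, labelled RT-PCR products are resolved by capillary electrophoresis; DMSO sets baseline for bidirectional curve fitting.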

[11] = ATG_ISRE_CIS: Attagene CIS-FACTORIAL HepG2 Assay for human Interferon Regulatory Factor 1 (IRF1) binding to an Interferon-Stimulated Response Element (ISRE) (AID 2282948); conditions: HepG2 ISRE cis-reporter (Attagene), mRNA transcription readout; actives raise or lower the signal
Outline: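 HepG2 cells transiently transfected with multiplexed cis-promoter reporter units; after 24 h compound exposure, reporter mRNA quantified by RT-PCR, FAM labelling, HpaI digestion and capillary electrophoresis. Bidirectional fit versus DMSO baseline.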

[12] = ATG_M_32_CIS: Attagene CIS-FACTORIAL HepG2 Assay for M32 Transcription Factor (Internal Marker) (AID 2282949); conditions: HepG2 Attagene cis-factorial M32 reporter, mRNA; actives raise or lower the signal;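 further: background control marker of the multiplexed CIS panel rather than a real target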
Outline: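 Internal background marker read-out: RT-PCR/capillary electrophoresis fluorescence of reporter transcripts from transiently transfected HepG2 cells after 24 h chemical exposure. Activity fitted bidirectionally relative to DMSO negative control.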

[13] = ATG_M_06_CIS: Attagene CIS-FACTORIAL HepG2 Assay for M06 Transcription Factor (Internal Marker) (AID 2282950); conditions: HepG2 Attagene CIS-FACTORIAL M06 internal marker reporter; actives raise or lower the signal
Outline: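 Cells (HepG2, transiently carrying cis-driven reporter units) receive chemical for 24 h before RNA isolation. Reporter cDNA is PCR-amplified, FAM-labelled by primer extension, HpaI-digested and sized on a capillary analyser.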

[14] = target: Hypoxia-inducible factor 1-alpha (Homo sapiens) (UniProt Q16665); assay: ATG_HIF1a_CIS: Attagene CIS-FACTORIAL HepG2 Assay for human Hypoxia Inducible Factor 1 (HIF1A) (AID 2282951); conditions: HepG2 Attagene cis-factorial HIF1a reporter transcription; actives raise or lower the signal
Hypoxia-inducible factor 1-alpha (Homo sapiens), sequence (Q16665 whole entry, looked up, the tested form may be a part): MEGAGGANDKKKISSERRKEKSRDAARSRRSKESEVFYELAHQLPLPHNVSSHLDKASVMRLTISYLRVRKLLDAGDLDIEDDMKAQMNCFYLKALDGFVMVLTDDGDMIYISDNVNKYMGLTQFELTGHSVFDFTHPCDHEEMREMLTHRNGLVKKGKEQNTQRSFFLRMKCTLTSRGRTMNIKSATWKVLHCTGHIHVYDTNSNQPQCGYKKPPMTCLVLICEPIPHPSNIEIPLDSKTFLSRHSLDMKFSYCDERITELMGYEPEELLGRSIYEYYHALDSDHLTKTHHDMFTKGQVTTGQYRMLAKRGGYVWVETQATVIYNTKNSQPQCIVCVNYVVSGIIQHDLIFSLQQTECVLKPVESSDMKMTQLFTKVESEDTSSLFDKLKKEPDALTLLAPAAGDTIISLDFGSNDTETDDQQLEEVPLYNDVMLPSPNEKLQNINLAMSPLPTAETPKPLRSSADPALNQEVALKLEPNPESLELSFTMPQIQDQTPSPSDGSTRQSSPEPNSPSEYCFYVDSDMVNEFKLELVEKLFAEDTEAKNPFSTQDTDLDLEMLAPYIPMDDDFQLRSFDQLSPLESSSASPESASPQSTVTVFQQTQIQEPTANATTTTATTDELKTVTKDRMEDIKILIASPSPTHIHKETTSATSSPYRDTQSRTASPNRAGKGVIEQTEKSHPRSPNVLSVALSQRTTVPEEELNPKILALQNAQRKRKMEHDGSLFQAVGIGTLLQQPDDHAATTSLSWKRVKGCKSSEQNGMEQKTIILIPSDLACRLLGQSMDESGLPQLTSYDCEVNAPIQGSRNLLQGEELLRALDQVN
Outline: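 Transient MRTU transfection of human HepG2 liver cells, 24 h compound treatment, then total RNA isolation, oligo(dT) reverse transcription, PCR amplification, fluorescent labelling and capillary electrophoresis of reporter fragments. Gain or loss relative to DMSO.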

[15] = target: Heat shock factor protein 1 (Homo sapiens) (UniProt Q00613); assay: ATG_HSE_CIS: Attagene CIS-FACTORIAL HepG2 Assay for human Heat Shock Transcription Factor 1 (HSE) (AID 2282953); conditions: HepG2 HSE cis-reporter, Attagene RNA transcription; actives raise or lower the signal
Heat shock factor protein 1 (Homo sapiens), sequence (Q00613 whole entry, looked up): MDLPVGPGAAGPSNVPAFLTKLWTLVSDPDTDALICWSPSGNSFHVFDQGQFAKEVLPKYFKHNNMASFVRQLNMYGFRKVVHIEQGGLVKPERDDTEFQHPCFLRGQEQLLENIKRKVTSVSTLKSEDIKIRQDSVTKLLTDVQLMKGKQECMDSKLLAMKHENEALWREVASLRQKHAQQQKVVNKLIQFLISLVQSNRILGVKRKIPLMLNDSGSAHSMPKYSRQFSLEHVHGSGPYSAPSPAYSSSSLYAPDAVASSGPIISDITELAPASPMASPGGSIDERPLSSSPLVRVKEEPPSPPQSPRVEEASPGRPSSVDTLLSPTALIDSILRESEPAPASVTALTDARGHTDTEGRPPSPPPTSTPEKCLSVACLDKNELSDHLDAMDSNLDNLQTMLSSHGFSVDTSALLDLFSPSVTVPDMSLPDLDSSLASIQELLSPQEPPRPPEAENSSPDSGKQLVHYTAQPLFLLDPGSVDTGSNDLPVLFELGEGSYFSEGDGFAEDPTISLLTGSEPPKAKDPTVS
Outline: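 Liver-derived HepG2 cells carry transiently introduced multiple reporter units governed by cis promoters. Reporter RNA measured 24 h post-dose through reverse transcription, PCR amplification, fluorescent labelling and capillary electrophoresis, normalised to DMSO.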

[16] = ATG_MRE_CIS: Attagene CIS-FACTORIAL HepG2 Assay for human Metal Responsive Element (MRE) (AID 2282954); conditions: HepG2 MRE cis-reporter transcription, Attagene multiplex; actives raise or lower the signal
Outline: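 Fluorescent reporter fragments separated by capillary electrophoresis give mRNA induction for the MRE unit after 24 h treatment of transfected HepG2 cells. Endogenous transcription-factor activity is read; DMSO serves as negative control and baseline.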

[17] = target: Hepatocyte nuclear factor 6 (Homo sapiens) (UniProt Q9UBC0); assay: ATG_HNF6_CIS: Attagene CIS-FACTORIAL HepG2 Assay for human Hepatocyte Nuclear Factor 6 (HNF6) (AID 2282952); conditions: HepG2 Attagene cis-factorial HNF6 reporter transcription; actives raise or lower the signal
Hepatocyte nuclear factor 6 (Homo sapiens), sequence (Q9UBC0 whole entry, looked up): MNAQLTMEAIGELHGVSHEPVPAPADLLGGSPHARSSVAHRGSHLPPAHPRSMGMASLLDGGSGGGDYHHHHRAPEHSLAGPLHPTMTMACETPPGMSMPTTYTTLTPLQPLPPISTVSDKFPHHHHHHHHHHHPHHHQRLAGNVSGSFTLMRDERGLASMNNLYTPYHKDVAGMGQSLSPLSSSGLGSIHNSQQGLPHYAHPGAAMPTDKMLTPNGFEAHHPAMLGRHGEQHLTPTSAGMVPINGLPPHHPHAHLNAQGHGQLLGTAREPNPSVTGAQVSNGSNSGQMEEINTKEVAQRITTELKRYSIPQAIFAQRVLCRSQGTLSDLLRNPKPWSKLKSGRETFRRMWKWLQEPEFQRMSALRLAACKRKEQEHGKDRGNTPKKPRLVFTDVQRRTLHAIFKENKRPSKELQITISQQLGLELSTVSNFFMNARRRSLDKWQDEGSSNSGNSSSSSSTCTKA
Outline: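 Transiently transfected HepG2 cells expressing cis-regulated reporter transcription units were exposed to chemical for 24 h in a 24-well format. Reporter transcript abundance was determined by fluorescence capillary electrophoresis.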

[18] = ATG_PBREM_CIS: Attagene CIS-FACTORIAL HepG2 Assay for human Phenobarbital-responsive Enhancer Module (PBREM) (AID 2282955); conditions: HepG2 PBREM cis-reporter, Attagene multiplexed transcription; actives raise or lower the signal
Outline: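 Endogenous transcription factors in human liver HepG2 cells drive a PBREM cis-element reporter, whose transcript level after 24 h treatment is quantified by RT-PCR with capillary electrophoresis; activity fitted in both directions against DMSO.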

[19] = ATG_ERE_CIS: Attagene CIS-FACTORIAL HepG2 Assay for Estrogen Response Element (ERE) (AID 2282940); conditions: HepG2 ERE cis-reporter, Attagene RNA transcript; actives raise or lower the signal
Outline: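 Human liver cells (HepG2) bearing transiently transfected, promoter-regulated reporter units were exposed 24 h. Reporter mRNA induction was detected by capillary electrophoresis of labelled RT-PCR products and fitted bidirectionally to DMSO.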

Measured: AC50

CC(C)c1ccccc1O
not listed: [17] | [18] | [19]
inactive: all other assays above

O=P(O)(O)O
not listed: [7] | [11] | [15] | [16] | [18] | [19]
inactive: all other assays above

CCCCSCCCC
not listed: [9] | [19]
inactive: all other assays above

C[C@H](CCC(=O)NCC(=O)O)[C@H]1CC[C@H]2[C@@H]3[C@H](O)C[C@@H]4C[C@H](O)CC[C@]4(C)[C@H]3C[C@H](O)[C@]12C
not listed: [3] | [6] | [14] | [18] | [19]
inactive: all other assays above

OC[C@H]1O[C@@H](Oc2ccc(O)cc2)[C@H](O)[C@@H](O)[C@@H]1O
not listed: [4] | [9] | [10] | [18]
inactive: all other assays above

COC(C)(C)CCO
not listed: [4] | [9] | [19]
inactive: all other assays above

OCC(O)c1ccccc1 (stereo unspecified)
not listed: [2] | [7] | [9] | [10] | [11] | [16] | [18]
inactive: all other assays above

CC1CC(O)CC(C)(C)C1 (stereo unspecified)
not listed: [15] | [19]
inactive: all other assays above

CC(=O)CC(=O)Nc1ccccc1
active: [14] 24.2 µM
not listed: [3] | [6] | [17] | [18] | [19]
inactive: all other assays above

Nc1ccc(NCCO)c([N+](=O)[O-])c1
not listed: [4] | [9] | [19]
inactive: all other assays above

CCCCCCCCCCCCCCCC(=O)OC/C=C(C)/C=C/C=C(C)/C=C/C1=C(C)CCCC1(C)C
not listed: [2] | [7] | [14] | [15] | [17] | [19]
inactive: all other assays above

Cc1ccc(-c2ccccc2)cc1
not listed: [9] | [13] | [14] | [19]
inactive: all other assays above

Nc1ccc2cc(S(=O)(=O)O)cc(O)c2c1N=Nc1ccccc1C(F)(F)F
not listed: [19]
inactive: all other assays above

CCCC(C)C(O)CC (stereo unspecified)
not listed: [13] | [17] | [18] | [19]
inactive: all other assays above

c1ccc(CCc2ccccc2)cc1
not listed: [3] | [10] | [19]
inactive: all other assays above

COc1ccc(N=Nc2cc(C)c(N=Nc3ccc(S(=O)(=O)O)cc3)cc2OC)cc1
active: [7] 100 µM | [15] 100 µM
not listed: [4] | [9] | [16] | [19]
inactive: all other assays above

CCCCCCOC(=O)CCC
not listed: [2] | [3] | [6] | [10] | [19]
inactive: all other assays above

— PubChem BioAssay (EPA / NIEHS)
